“And” between values parts separate entries of the source, which are not always exact repeats. Equal values may be shown once. The campaign covered roughly 5,500 compounds. About 2,000 (36%) were called active. About 18% were inconclusive and are not listed. Cut-off read from the data, not from the text of the source: active = normalized growth mostly below about 0.91 (no sharp cut-off); inconclusive = no clear call, values can overlap the other calls; inactive = mostly above about 0.92. Some of the results follow.
Test: chemical genetic growth profiling, strain panel (AID 1159580);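 note: tested at 20 µM; growth read once vehicle control cultures reached saturation at 30 °C; 1 = growth at the plate median or of vehicle wells; lower values mean less growth of the strain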
Settings: S. cerevisiae deletion strains, growth OD

Measured: normalized growth

CC(=O)CCCCn1c(=O)c2c(ncn2C)n(C)c1=O
inactive: locus YAL013W, strain DEP1, hits give low values 1.02 | locus YAL021C, strain ccr4, hits give low values 1.01 | locus YAL026C, strain drs2, hits give low values 1.01 | locus YAL030W, strain snc1, hits give low values 1.01 | locus YAL040C, strain CLN3, hits give low values 1 | locus YBL061C, strain skt5, hits give low values 1.01 | locus YBR009C, strain hhf1, hits give low values 1.02 | locus YBR021W, strain FUR4, hits give low values 0.991 | locus YBR023C, strain chs3, hits give low values 1.01 | locus YBR171W, strain sec66, hits give low values 1.04 | locus YBR229C, strain ROT2, hits give low values 1.02 | locus YBR231C, strain swc5, hits give low values 1.03 | locus YBR279W, strain paf1, hits give low values 1 | locus YCL011C, strain gbp2, hits give low values 1.01 | locus YCL016C, strain dcc1, hits give low values 1.01 | locus YCL029C, strain bik1, hits give low values 1.01 | locus YCL061C, strain MRC1 (second series), hits give low values 1.01 | locus YCL061C, strain MRC1, hits give low values 1.01 | locus YCL069W, strain vba3, hits give low values 1 | locus YCR088W, strain abp1, hits give low values 1.01 | locus YDL005C, strain med2, hits give low values 1.01 | locus YDL035C, strain GPR1, hits give low values 1.01 | locus YDL040C, strain nat1, hits give low values 1.01 | locus YDL074C, strain BRE1, hits give low values 1.04 | locus YDL101C, strain DUN1, hits give low values 1.02 | locus YDL185W, strain tfp1, hits give low values 0.999 | locus YDL192W, strain arf1, hits give low values 1 | locus YDR001C, strain nth1, hits give low values 1.01 | locus YDR069C, strain doa4, hits give low values 1.03 | locus YDR101C, strain arx1, hits give low values 1.01 | locus YDR137W, strain rgp1, hits give low values 1.03 | locus YDR150W, strain NUM1, hits give low values 1.02 and 0.998 | locus YDR159W, strain sac3, hits give low values 1.03 | locus YDR162C, strain NBP2, hits give low values 1.01 | locus YDR195W, strain ref2 1.02 | locus YDR297W, strain sur2, hits give low values 1.01 | locus YDR318W, strain mcm21, hits give low values 0.993 | locus YDR334W, strain swr1, hits give low values 1.02 | locus YDR335W, strain msn5, hits give low values 1.01 | locus YDR363W, strain ESC2, hits give low values 1 | locus YDR388W, hits give low values 0.999 | locus YDR392W, strain spt3, hits give low values 1.02 | locus YDR502C, strain sam2, hits give low values 1.01 | locus YEL003W, strain gim4, hits give low values 1.01 | locus YEL037C, strain rad23, hits give low values 1.01 | locus YEL061C, strain CIN8 (second series), hits give low values 1.01 | locus YEL061C, strain CIN8, hits give low values 1.01 | locus YER002W, strain NOP16, hits give low values 1.03 | locus YER015W, strain faa2, hits give low values 1.02 | locus YER016W, strain bim1, hits give low values 1.01 | locus YER110C, hits give low values 0.992 | locus YER111C, strain swi4, hits give low values 1.03 | locus YER155C, strain BEM2 (second series), hits give low values 1.02 | locus YER155C, strain BEM2, hits give low values 1.01 | locus YER167W, strain BCK2, hits give low values 1 | locus YFR010W, strain ubp6, hits give low values 1.01 | locus YGL078C, strain dbp3, hits give low values 1.01 | locus YGL086W, strain mad1, hits give low values 1.01 | locus YGL167C, strain pmr1, hits give low values 1.02 | locus YGL173C, strain kem1, hits give low values 1.02 | locus YGL227W, strain vid30, hits give low values 1.01 | locus YGL240W, strain doc1, hits give low values 1.03 | locus YGL248W, strain PDE1, hits give low values 1.03 | locus YGL253W, strain hxk2, hits give low values 1.02 | locus YGR078C, strain PAC10, hits give low values 1.02 | locus YGR135W, strain pre9, hits give low values 0.967 | locus YGR229C, strain SMI1, hits give low values 1.02 | locus YGR252W, strain gcn5, hits give low values 0.983 | locus YHR013C, strain ard1, hits give low values 1.04 | locus YHR027C, strain rpn1, hits give low values 1.02 | locus YHR030C, strain SLT2, hits give low values 1.02 and 0.994 | locus YHR079C, strain IRE1 (second series), hits give low values 1.01 | locus YHR079C, strain IRE1, hits give low values 0.99 | locus YHR094C, strain hxt1, hits give low values 0.995 | locus YHR129C, strain ARP1, hits give low values 1.02 | locus YHR142W, strain chs7, hits give low values 1.01 | locus YHR200W, strain rpn10, hits give low values 1 | locus YIL066C, strain RNR3, hits give low values 1.03 | locus YIL073C, strain SPO22, hits give low values 0.971 | locus YIL125W, strain kgd1, hits give low values 0.999 | locus YIR030C, strain dcg1, hits give low values 1.01 | locus YJL092W, strain hpr5, hits give low values 1.01 | locus YJL095W, strain BCK1 (second series), hits give low values 1 | locus YJL095W, strain BCK1, hits give low values 1.03 and 0.986 | locus YJL115W, strain asf1, hits give low values 1.01 | locus YJL129C, strain trk1, hits give low values 1.03 | locus YJL134W, strain LCB3, hits give low values 1 | locus YJL154C, strain vps35, hits give low values 1.01 | locus YJL164C, strain tpk1, hits give low values 1.02 | locus YJL166W, strain qcr8, hits give low values 1.01 | locus YJL168C, strain set2, hits give low values 0.99 | locus YJL187C, strain SWE1 (second series), hits give low values 1.03 | locus YJL187C, strain SWE1, hits give low values 1.01 | locus YJR043C, strain POL32, hits give low values 1.04

From PubChem BioAssay AID1159580 (chemical genetic matrix, 2015)
